We go through 31 molecules from ChEMBL document CHEMBL1961873, “Compounds: GSK PKIS; Assays: Nanosyn kinase panel” (2012).

“And” between values parts separate entries of the source, which are not always exact repeats. Identical values can stand only once.

Protein kinase C eta type (Homo sapiens), sequence (P24723 whole entry): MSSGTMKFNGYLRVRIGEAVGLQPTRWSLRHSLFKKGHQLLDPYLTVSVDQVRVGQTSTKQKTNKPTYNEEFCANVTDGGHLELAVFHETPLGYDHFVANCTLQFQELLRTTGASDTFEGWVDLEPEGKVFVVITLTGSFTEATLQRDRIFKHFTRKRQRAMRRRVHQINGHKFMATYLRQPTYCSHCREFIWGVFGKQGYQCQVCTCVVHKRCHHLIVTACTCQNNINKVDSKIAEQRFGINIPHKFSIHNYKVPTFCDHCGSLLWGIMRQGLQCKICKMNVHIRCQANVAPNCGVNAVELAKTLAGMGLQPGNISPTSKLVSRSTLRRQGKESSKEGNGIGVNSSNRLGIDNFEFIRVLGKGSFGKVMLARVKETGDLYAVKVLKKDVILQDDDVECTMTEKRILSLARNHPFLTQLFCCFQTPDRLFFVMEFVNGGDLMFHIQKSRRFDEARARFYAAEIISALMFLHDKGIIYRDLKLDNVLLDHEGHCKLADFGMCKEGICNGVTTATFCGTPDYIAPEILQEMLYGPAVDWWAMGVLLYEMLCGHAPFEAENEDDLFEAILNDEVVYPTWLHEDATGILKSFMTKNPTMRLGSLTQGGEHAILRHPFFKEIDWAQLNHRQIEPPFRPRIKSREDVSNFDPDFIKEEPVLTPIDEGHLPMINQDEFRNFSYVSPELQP

In one experiment the target is Protein kinase C beta type (Homo sapiens) (UniProt P05771). To be noted: at 1 µM.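 Also: mean inhibition value, enzyme form tested was the PKC-beta1 splice variant.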
Protein kinase C beta type (Homo sapiens), sequence (P05771 2-671 limits assumed): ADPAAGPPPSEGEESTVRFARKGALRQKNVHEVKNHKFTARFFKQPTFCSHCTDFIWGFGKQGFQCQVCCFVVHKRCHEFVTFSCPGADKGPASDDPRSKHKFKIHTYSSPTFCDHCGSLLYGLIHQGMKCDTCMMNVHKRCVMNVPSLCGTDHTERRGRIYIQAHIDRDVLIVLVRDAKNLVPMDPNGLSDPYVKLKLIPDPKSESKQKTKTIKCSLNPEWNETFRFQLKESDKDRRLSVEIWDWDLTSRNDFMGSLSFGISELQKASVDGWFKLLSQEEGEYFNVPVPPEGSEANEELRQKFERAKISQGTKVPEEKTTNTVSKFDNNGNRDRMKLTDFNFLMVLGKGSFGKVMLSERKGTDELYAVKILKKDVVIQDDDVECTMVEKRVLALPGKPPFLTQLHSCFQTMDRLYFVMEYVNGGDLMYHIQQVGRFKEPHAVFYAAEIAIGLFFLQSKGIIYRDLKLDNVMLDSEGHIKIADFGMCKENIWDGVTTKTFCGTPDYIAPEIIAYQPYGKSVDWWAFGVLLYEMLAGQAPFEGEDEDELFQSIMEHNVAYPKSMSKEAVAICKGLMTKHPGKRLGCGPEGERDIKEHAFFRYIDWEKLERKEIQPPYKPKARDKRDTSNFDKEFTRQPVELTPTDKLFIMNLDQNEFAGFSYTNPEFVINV
The inhibition is the drop in the measured response relative to a control, in per cent. On to `CCCNc1cccc(-n2ncc3c(N/N=C/c4ccncc4)ncnc32)c1`, for which the inhibition stood at 5.99%.

For `O=C(O[C@H]1CN[C@H](C#Cc2cc3ncnc(Nc4ccc(OCc5cccc(F)c5)c(Cl)c4)c3s2)C1)N1CCOCC1`, the inhibition was 2.48%.

On to `Cc1cc(O)cc(C)c1/C=C/c1cncc(C(=O)OC(C)(C)C)c1`, for which the inhibition was -1.03%.

As for `O=C(O[C@H]1CN[C@H](C#Cc2cc3ncnc(Nc4ccc5c(cnn5Cc5ccccc5)c4)c3s2)C1)N1CCOCC1`, the inhibition was -6.28%.

With `Cc1ccc(-c2cc3c(NC(=O)C4CC4)ncnc3o2)cc1`, the inhibition turned out to be 2.41%.

`COc1cc(Nc2ncc(-c3ccccc3)o2)cc(OC)c1`: the inhibition worked out at 2.31%.

Turning to `CCOc1ccc2c(-c3ccnc(Nc4cc(OC)cc(C(F)(F)F)c4)n3)cnn2n1`, the inhibition is 2.13%.

In the case of `COC(=O)Nc1nc2ccc(Oc3ccc(NC(=O)Nc4cc(C(F)(F)F)ccc4F)cc3)cc2s1`, the inhibition stood at 2.17%.

As for `COC(=O)Nc1nc2cc(Oc3ccc(NC(=O)Nc4ccccc4)cc3)ccc2[nH]1`, the inhibition amounted to 2.12%.

Take `CCn1c(-c2nonc2N)nc2cncc(C(=O)NCCNC)c21`: the inhibition amounted to 74.4%.

For the molecule `COc1ccc(Nc2ncc(-c3ccccc3)o2)cc1OC`, the inhibition stood at 3.24%.

In the case of `N#Cc1ccc2c(-c3ccnc(NC4CC4)n3)c(-c3ccc(F)cc3)nn2c1`, the inhibition was -0.72%.

In the case of `Fc1cccc(COc2ccc(Nc3ncncc3C#Cc3ccccc3)cc2Cl)c1`, the inhibition worked out at 4.8%.

`CNC(=O)c1ncccc1Nc1nc(Nc2cc3c(cc2OC)CCCN3C(=O)CN(C)C)nc2[nH]ccc12`: the inhibition is 1.37%.

For `NS(=O)(=O)c1cccc(N/C=C2\C(=O)Nc3ccccc32)c1`, the inhibition amounted to 2.02%.

On to `CS(=O)(=O)CCNCc1ccc(-c2ccc3ncnc(Nc4ccc(OCc5ccccc5)cc4)c3c2)o1`, for which the inhibition turned out to be 0.21%.

With `Cn1c(-c2nonc2N)nc2cnccc21`, the inhibition stood at 36.2%.

As for `CS(=O)(=O)CCNCc1ccoc1-c1ccc2ncnc(Nc3ccc(OCc4ccccc4)cc3)c2c1`, the inhibition is -4.5%.

As for `CN1CCN(Cc2ccc(-c3cc4ncnc(Nc5ccc(OCc6cccc(F)c6)c(Cl)c5)c4s3)o2)CC1`, the inhibition was 0.12% and 3.28%.

In the case of `CC(C)c1ccc(-c2cc(-c3c[nH]nc3-c3ccccn3)ccn2)cc1`, the inhibition stood at 3.68%.

In the case of `Nc1ncnc2occ(-c3ccc(NC(=O)Nc4cc(C(F)(F)F)ccc4F)cc3)c12`, the inhibition was 1.13% and 0.29%.

Take `COc1ccc2ncn(-c3cc(O[C@H](C)c4ccccc4C(F)(F)F)c(C(N)=O)s3)c2c1`: the inhibition amounted to 1.04%.

`N#Cc1cccc(Nc2ncc(-c3ccccc3)o2)c1`: the inhibition is 2.96%.

As to `CS(=O)(=O)Nc1ccc(-c2ccc3c(NC(=O)C4CC4)n[nH]c3c2)cc1`, the inhibition came to 0.21%.

On to `Cc1nnc(-c2cccc(-c3ccc(C(=O)NCC4CC4)cc3)c2)o1`, for which the inhibition was 3.52%.

Turning to `CC1(C)CC(n2cnc(-c3ccc(F)cc3)c2-c2ccnc(N)n2)CC(C)(C)N1`, the inhibition was 3.35%.

For `CC1=C(C(=O)Nc2ccc3[nH]nc(C)c3c2)C(c2ccc(C(F)(F)F)cc2)CC(=O)N1` (configuration not stated), the inhibition was -0.53%.

For `NC(=O)c1ccc2c(-c3ccnc(NCCCO)n3)c(-c3ccc(F)cc3)nn2c1`, the inhibition was 17.5%.

On to `COc1cc(N2CCN(C(C)C)CC2)ccc1Nc1nc(Nc2cccc3ncccc23)c2cc[nH]c2n1`, for which the inhibition worked out at 2.34%.

Take `FC(F)(F)CNc1nccc(-c2cnn3ncccc23)n1`: the inhibition is 1.54%.

Consider `CCN1CCC(C(=O)Nc2n[nH]c3nnc(-c4cccc(F)c4F)cc23)CC1`, for which the inhibition was -0.14%.

A further experiment concerns the target Protein kinase C eta type (Homo sapiens) (UniProt P24723). To be noted: at 0.1 µM.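 Also: values are the mean percent inhibition of PKC-eta.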
Turning to `CCCNc1cccc(-n2ncc3c(N/N=C/c4ccncc4)ncnc32)c1`, the inhibition amounted to 2.17%.

Turning to `O=C(O[C@H]1CN[C@H](C#Cc2cc3ncnc(Nc4ccc(OCc5cccc(F)c5)c(Cl)c4)c3s2)C1)N1CCOCC1`, the inhibition turned out to be 2.88%.

Turning to `Cc1cc(O)cc(C)c1/C=C/c1cncc(C(=O)OC(C)(C)C)c1`, the inhibition was -1.29%.

For the molecule `O=C(O[C@H]1CN[C@H](C#Cc2cc3ncnc(Nc4ccc5c(cnn5Cc5ccccc5)c4)c3s2)C1)N1CCOCC1`, the inhibition is -1.67%.

For `Cc1ccc(-c2cc3c(NC(=O)C4CC4)ncnc3o2)cc1`, the inhibition was determined as 2.1%.

As for `COc1cc(Nc2ncc(-c3ccccc3)o2)cc(OC)c1`, the inhibition is 4.07%.

As to `CCOc1ccc2c(-c3ccnc(Nc4cc(OC)cc(C(F)(F)F)c4)n3)cnn2n1`, the inhibition was 1.53%.

For the molecule `COC(=O)Nc1nc2ccc(Oc3ccc(NC(=O)Nc4cc(C(F)(F)F)ccc4F)cc3)cc2s1`, the inhibition worked out at 2.29%.

As for `COC(=O)Nc1nc2cc(Oc3ccc(NC(=O)Nc4ccccc4)cc3)ccc2[nH]1`, the inhibition worked out at 2.8%.

For the molecule `CCn1c(-c2nonc2N)nc2cncc(C(=O)NCCNC)c21`, the inhibition was determined as 73.9%.

Consider `COc1ccc(Nc2ncc(-c3ccccc3)o2)cc1OC`, for which the inhibition came out at 0.42%.

Turning to `N#Cc1ccc2c(-c3ccnc(NC4CC4)n3)c(-c3ccc(F)cc3)nn2c1`, the inhibition amounted to 2.95%.

On to `Fc1cccc(COc2ccc(Nc3ncncc3C#Cc3ccccc3)cc2Cl)c1`, for which the inhibition amounted to 0.23%.

In the case of `CNC(=O)c1ncccc1Nc1nc(Nc2cc3c(cc2OC)CCCN3C(=O)CN(C)C)nc2[nH]ccc12`, the inhibition stood at 2.78%.

As for `NS(=O)(=O)c1cccc(N/C=C2\C(=O)Nc3ccccc32)c1`, the inhibition came to 1.78%.

For `CS(=O)(=O)CCNCc1ccc(-c2ccc3ncnc(Nc4ccc(OCc5ccccc5)cc4)c3c2)o1`, the inhibition was determined as 3.12%.

With `Cn1c(-c2nonc2N)nc2cnccc21`, the inhibition turned out to be 6.3%.

Turning to `CS(=O)(=O)CCNCc1ccoc1-c1ccc2ncnc(Nc3ccc(OCc4ccccc4)cc3)c2c1`, the inhibition worked out at 1.81%.

For `CN1CCN(Cc2ccc(-c3cc4ncnc(Nc5ccc(OCc6cccc(F)c6)c(Cl)c5)c4s3)o2)CC1`, the inhibition is 4.86% and 6.13%.

For the molecule `CC(C)c1ccc(-c2cc(-c3c[nH]nc3-c3ccccn3)ccn2)cc1`, the inhibition was 1.36%.

Take `Nc1ncnc2occ(-c3ccc(NC(=O)Nc4cc(C(F)(F)F)ccc4F)cc3)c12`: the inhibition is 1.5% and 0.01%.

With `COc1ccc2ncn(-c3cc(O[C@H](C)c4ccccc4C(F)(F)F)c(C(N)=O)s3)c2c1`, the inhibition was 1.89%.

As to `N#Cc1cccc(Nc2ncc(-c3ccccc3)o2)c1`, the inhibition was determined as 0.23%.

As to `CS(=O)(=O)Nc1ccc(-c2ccc3c(NC(=O)C4CC4)n[nH]c3c2)cc1`, the inhibition turned out to be 4.05%.

For `Cc1nnc(-c2cccc(-c3ccc(C(=O)NCC4CC4)cc3)c2)o1`, the inhibition came out at 3.46%.

Consider `CC1(C)CC(n2cnc(-c3ccc(F)cc3)c2-c2ccnc(N)n2)CC(C)(C)N1`, for which the inhibition came to 1.68%.

As to `CC1=C(C(=O)Nc2ccc3[nH]nc(C)c3c2)C(c2ccc(C(F)(F)F)cc2)CC(=O)N1` (configuration not stated), the inhibition stood at 3.4%.

For the molecule `NC(=O)c1ccc2c(-c3ccnc(NCCCO)n3)c(-c3ccc(F)cc3)nn2c1`, the inhibition worked out at 2.29%.

`COc1cc(N2CCN(C(C)C)CC2)ccc1Nc1nc(Nc2cccc3ncccc23)c2cc[nH]c2n1`: the inhibition is -2.11%.

`FC(F)(F)CNc1nccc(-c2cnn3ncccc23)n1`: the inhibition worked out at 2.22%.

As for `CCN1CCC(C(=O)Nc2n[nH]c3nnc(-c4cccc(F)c4F)cc23)CC1`, the inhibition is 0.24%.
